# Tau fibril ThT – qHTS for Inhibitors of Tau Fibril Formation, Thioflavin T Binding; hit rate 2.1% among 270,000; recombinant tau K18 P301L, heparin-induced fibrillization, ThT fluorescence; Microtubule-associated protein tau (Homo sapiens), P10636; Potency, µM (titrated, usually from 57.4 µM), inactives show at the top dose activity, negative = inhibition, most hits filed as inhibitors; also: nearly all actives have a fitted effect of over 55% in size
#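 K18 P301L tau (15 uM + 0.24 uM Alexa 594-tagged), heparin 20 uM, NaOAc pH 7, 6 h 37 C; ThT 30 uM, 1 h RT, ex 450/em 510 nm.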
# GoLoco inh red – qHTS Assay for Inhibitors of RGS12 GoLoco Motif Activity (Red Fluorophore); Guanine nucleotide-binding protein G(i) subunit alpha-1 (Homo sapiens), P63096; Gai1:RGS12 GoLoco peptide FP, rhodamine, 10 min; Potency, µM (titrated, usually from 61.6 µM), inactives show at the highest dose activity, negative = inhibition, usual class: inhibitors; hit rate 0.44% among 230,000; active = well fitted inhibition curve with a large enough effect, not every such curve was filed as active; inactive = no such curve, though single readings can be large or run the other way; also: nearly all actives have a fitted effect of over 30% in size
# Target sequence (P63096 whole entry, looked up): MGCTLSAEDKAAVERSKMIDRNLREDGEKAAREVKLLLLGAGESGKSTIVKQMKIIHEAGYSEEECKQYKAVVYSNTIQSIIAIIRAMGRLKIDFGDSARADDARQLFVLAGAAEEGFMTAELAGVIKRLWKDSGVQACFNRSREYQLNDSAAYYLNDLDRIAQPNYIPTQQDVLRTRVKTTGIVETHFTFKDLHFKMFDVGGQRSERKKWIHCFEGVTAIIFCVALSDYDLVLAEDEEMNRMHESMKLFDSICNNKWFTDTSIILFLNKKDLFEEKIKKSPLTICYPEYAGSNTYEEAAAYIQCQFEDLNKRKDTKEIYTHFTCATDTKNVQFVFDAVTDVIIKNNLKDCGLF
# Tau fluor counter – Counterscreen qHTS for Inhibitors of Tau Fibril Formation, Fluorescence Polarization. hit rate 0.93% among 280,000. AID 1463, 2008. tau K18 P301L Alexa594 fluorescence, heparin fibrillization. Potency, µM (titrated, usually from 57.7 µM), inactives show top-dose activity change, negative = decrease; also: nearly all actives have a fitted effect of over 55% in size
#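 Human tau K18 P301L (15 uM unlabeled, 0.24 uM Alexa 594-labeled) in 100 mM sodium acetate pH 7 with 20 uM heparin, 6 hr at 37 C. ThT 30 uM added, 1 hr ambient; Alexa 594 FP and total fluorescence read at 555/632 nm.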
# Tau fibril FP – qHTS for Inhibitors of Tau Fibril Formation, Fluorescence Polarization; K18 P301L tau heparin fibrillization, Alexa594 FP, 6 h; Potency, µM (titrated, usually from 57.7 µM), inactives show top-dose activity, negative = inhibition, most hits filed as inhibitors; hit rate 0.39% among 280,000; AID 1468, 2008; also: nearly all actives have a fitted effect of over 55% in size
#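 K18 P301L tau (15 uM unlabeled/0.24 uM Alexa 594-labeled, final) + compound + heparin 20 uM final; 100 mM NaOAc pH 7; 6 hr 37 C; ThT 30 uM final added, 1 hr RT; FP ex 555/em 632 nm.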
# JMJD2E inh – qHTS Assay for Inhibitors of Human Jumonji Domain Containing 2E (JMJD2E). Lysine-specific demethylase 4E (Homo sapiens), B2RXH2. JMJD2E catalytic domain, FDH-coupled NADH fluorescence (FDH is formaldehyde dehydrogenase). Potency, µM (doses to about 57.1 µM), without a hit: at the top dose activity change, negative = inhibition, most hits filed as inhibitors. hit rate 1.6% among 230,000. AID 2147, 2009; active = well fitted inhibition curve with a large enough effect, not every such curve was filed as active; inconclusive = small, poorly fitted or top-dose-only effect, or another doubt; inactive = no such curve, though single readings can be large or run the other way;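 also: 0% = wells with enzyme and -100% = buffer wells without enzyme; nearly all actives have a fitted effect of over 50% in size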
# Target sequence (B2RXH2 1-337 limits assumed): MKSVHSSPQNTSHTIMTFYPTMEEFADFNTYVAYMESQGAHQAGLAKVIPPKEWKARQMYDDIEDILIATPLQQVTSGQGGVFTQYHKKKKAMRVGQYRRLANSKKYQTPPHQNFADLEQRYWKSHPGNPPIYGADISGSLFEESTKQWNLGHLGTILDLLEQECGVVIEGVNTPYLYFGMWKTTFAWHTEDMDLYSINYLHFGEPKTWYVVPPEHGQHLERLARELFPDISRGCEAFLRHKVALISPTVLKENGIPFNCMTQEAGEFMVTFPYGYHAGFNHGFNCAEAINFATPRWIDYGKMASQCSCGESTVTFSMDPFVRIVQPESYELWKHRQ
# * = called active by the depositor; u = inconclusive; x = no result shown; [ ] = another dose, or the depositor's remark. In the library only some 3.4% were active in any assay of this set; here they are far more common. Unless noted, calls follow the shape of the dose curve; as a rule, active = well fitted curve in the direction sought with a large enough effect; inconclusive = small, poorly fitted or top-dose-only effect, or another doubt; inactive = no such curve, though single readings can be large; an effect the other way counts as inactive or inconclusive. Unless noted, % is scaled to controls: 0 for no effect and ±100 for the full control effect; potency is read from the fitted curve at half-maximal effect.
SMILES,Tau fibril ThT,GoLoco inh red,Tau fluor counter,Tau fibril FP,JMJD2E inh
CCn1c(CSc2nnc(-c3ccncc3)n2CCOC)nc2cc(C(=O)O)ccc21,0%,11µM*,16%,5%,-4%
CCCSc1nc(O)c(C(c2ccc(OC)c(O)c2)c2c(O)nc(SCCC)n(C)c2=O)c(=O)n1C,4µM*,2%,-16%,u,-14%
Cc1ccc2c(c1)C(=O)C(=O)N2Cc1ccc(OC(C)C)cc1,u,x,-19%,-3%,x
O=C(N/N=C/c1ccc(-c2ccccc2[N+](=O)[O-])o1)c1cncc(Br)c1,7.9µM*,-2%,u,u,-17%
C=CCn1c(SCC(=O)c2ccc(O)c(O)c2)nnc1-c1ccccc1OC,u,-2%,-14%,4%,10µM*
Cc1ccc(-n2nnnc2CNC(=O)C(C)(C)C)cc1C,8%,x,1%,-4%,x
CCOCCc1nn2c(=O)cc(COC(=O)c3ccccc3NC(=O)C3CCCCC3)nc2s1,-5%,x,-5%,4%,x
COc1ccc(/C=N/NC(=O)CSc2ccccc2)cc1OC,-13%,0%,-2%,-2%,-7%
O=C(CSc1ncc(-c2ccccc2)[nH]1)Nc1cccc(C(F)(F)F)c1,-16%,x,16µM*[quencher],u,x
Nc1nc(-c2cccs2)c(NC(=O)c2ccccc2)s1,14µM*,1%,u,u,-5%
Cc1ccc(NS(=O)(=O)c2ccc(Cl)c(C(=O)Nc3ccccc3-c3nc4ccccc4[nH]3)c2)cc1C,u,-8%,u,14µM*,u
CC1CCC(C(C)C)C(OCC(O)C[N+]2(C)CCCCC2)C1 (centres undefined),0%,6%,-8%,1%,u
Cc1cc(=O)c2cc(C(=O)Nc3ccc(C)c(C)c3)ccc2[nH]1,6%,x,3%,-3%,x
O=C(CCN1C(=O)/C(=C/C=C/c2ccccc2)SC1=S)Nc1nc2ccccc2s1,3.5µM*,40%,-22%,5%,16%
c1ccc(-c2nc(-c3cccnc3)n[nH]2)cc1,-2%,-7%,2%,9%,12%
COc1ccc(-c2[nH]ncc2C(=O)NCc2cccc(Cl)c2)cc1,-5%,x,-15%,-11%,x
COc1cc(/C=N/N(C)c2ccccc2)cc(Cl)c1O,u,-20%,14µM*[quencher],u,-2%
CN(C)/C=C1/C=C(c2ccccc2)OC1=O,40µM*,12%,-23%,u,u
COc1cc(/C=N/NC(=O)c2ccc(CN3C(=O)c4cccc5cccc3c45)cc2)cc(OC)c1O,u,-10%,u,u,22µM*
Cc1ccc(C(=O)CSC2=C(C#N)C(c3ccco3)C3=C(CCCC3=O)N2)cc1 (centres undefined),16µM*,7%,-29%,11%,-9%
O=C(Cn1cc(S(=O)(=O)Cc2ccccc2F)c2ccccc21)NCc1ccccc1Cl,-9%,x,u,-10%,x
CC(Nc1cc(N2CCCC2)ccc1[N+](=O)[O-])c1ccccc1 (centres undefined),u,7%,-17%,u,-6%
O=C(COC(=O)CCN1C(=O)/C(=C\C=C\c2ccccc2)SC1=S)Nc1cc(F)ccc1F,6.3µM*,82%,u,1%,-16%
Cc1ccc(C(=O)ONc2ccc(N=NC(=O)c3ccccc3O)cc2)cc1,2.2µM*,7%,u,-3%,u
COc1ccc(/C=C/C(=O)Nc2ccc(N3CCOCC3)cc2)cc1,4µM*,16%,u,4%,u
SMILES,Tau fibril ThT,GoLoco inh red,Tau fluor counter,Tau fibril FP,JMJD2E inh
Cc1[nH]c2ccccc2c1SCc1ccccc1,u,-4%,18µM*[quencher],-5%,-3%
CC(=O)c1cccc(NC(=O)CC(c2ccc(C)cc2)N2Cc3ccccc3C2=O)c1 (centres undefined),2%,x,-28%,4%,x
CNC(=O)/C(C#N)=C\c1ccc(CNS(=O)(=O)c2ccccc2)o1,1%,8%,8%,-6%,3%
O=C(COc1ccc(Cl)cc1)Nc1sc2c(c1C(=O)Nc1cccc(Cl)c1)CCCC2,13µM*,x,-8%,u,x
O=C(Cn1ncc2c3ccccc3n(Cc3ccccc3)c2c1=O)Nc1ccccc1C(F)(F)F,6%,x,0%,u,x
COC(=O)c1ccc(=O)n(Cc2ccco2)c1,-15%,4%,-11%,10%,32µM*
O=[N+]([O-])c1ccc(N=NNc2ccccc2)cc1,8.9µM*,6%,14µM*[quencher],2%,2%
CC1=[N+](C)c2ccc3ccccc3c2C1(C)C,14µM*,165%,u,1%,u
CCCCOc1ccc(C(=O)NCc2nnnn2-c2ccc(C)c(C)c2)cc1,u,x,-24%,6%,x
CCOC(=O)c1c(C)oc2c1c(CN1CCN(CCO)CC1)c(O)c1ccccc12,u,9%,u,u,u
O=C(O)c1cc(NN=Nc2cccc([N+](=O)[O-])c2)cc([N+](=O)[O-])c1,u,5%,-23%,-2%,1%
Cc1cc(Br)ccc1NC(=O)c1cc2c(=O)n(C)c3cc(Cl)ccc3c2s1,-2%,x,0%,0%,x
COc1ccc(N2CCN(C(=O)c3sc4nc5n(c(=O)c4c3C)CCC5)CC2)cc1,-13%,x,-13%,-3%,x
CCOc1ccc(C2=NC(c3cccs3)=Nc3ccc(C(C)C)cc3N2)cc1,u,x,u,1%,x
CN(CC(=O)NCc1ccc(Cl)cc1)S(=O)(=O)c1ccc2[nH]c3c(c2c1)CCCC3,7%,x,u,14%,x
Nc1[nH]ncc1N=Nc1ccc(Cl)cc1,10µM*,-7%,u,8%,-3%
CC(=O)c1cc2c(cc1N/C(=N/S(=O)(=O)c1ccc(F)cc1)c1ccccc1)OCO2,3%,x,-7%,1%,x
O=C(Nn1c(O)c(C=C2N=c3ccccc3=N2)sc1=S)c1ccc(Cl)cc1,11µM*,11%,7.9µM*[quencher],u,-30%
COc1ccc(NC(=O)c2c(NCc3ccc(C)o3)sc3c2CCC(C)C3)cc1 (centres undefined),25µM*,x,u,u,x
CC[n+]1cc(-c2ccccc2)nc(N2CCOCC2)n1,-22%,7.1µM*,-12%,u,-14%
